# According to PubChem BioAssay (NCATS):
# Records with an inconclusive call do not appear. Active and inactive are the calls of the source. Unless noted, calls come from the whole dose curve; as a rule, active = well fitted curve in either direction with a large enough effect (not every such curve was filed as active); inconclusive = small, poorly fitted or top-dose-only effect, or another doubt; inactive = flat fitted curve, though single readings scatter.
# Experiments:
# [1] = Primary qHTS for small molecule stabilizers of the endoplasmic reticulum resident proteome: Secreted ER Calcium Modulated Protein (SERCaMP) assay (AID 1508630; active = well fitted curve in the direction sought with a large enough effect; an effect the other way counts as inactive or inconclusive; note: % is set by controls: 0 for no effect and ±100 for the full control effect)
# How it was run: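 GLuc-SERCaMP-expressing SH-SY5Y cells, pretreated 16 h with compound, are challenged with thapsigargin to empty ER calcium stores; after 4 h, coelenterazine is added directly to the medium and luminescence is imaged.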
# [2] = target: Lysosomal acid glucosylceramidase (Homo sapiens) (UniProt P04062); assay: Glucocerebrosidase-p2 (AID 348; in the data active = potency below about 10 µM; note: potency is the fitted concentration of half-maximal effect); settings: purified GBA, blue fluorogenic substrate, 40 min
# Sequence of Lysosomal acid glucosylceramidase (Homo sapiens) (P04062 whole entry, looked up): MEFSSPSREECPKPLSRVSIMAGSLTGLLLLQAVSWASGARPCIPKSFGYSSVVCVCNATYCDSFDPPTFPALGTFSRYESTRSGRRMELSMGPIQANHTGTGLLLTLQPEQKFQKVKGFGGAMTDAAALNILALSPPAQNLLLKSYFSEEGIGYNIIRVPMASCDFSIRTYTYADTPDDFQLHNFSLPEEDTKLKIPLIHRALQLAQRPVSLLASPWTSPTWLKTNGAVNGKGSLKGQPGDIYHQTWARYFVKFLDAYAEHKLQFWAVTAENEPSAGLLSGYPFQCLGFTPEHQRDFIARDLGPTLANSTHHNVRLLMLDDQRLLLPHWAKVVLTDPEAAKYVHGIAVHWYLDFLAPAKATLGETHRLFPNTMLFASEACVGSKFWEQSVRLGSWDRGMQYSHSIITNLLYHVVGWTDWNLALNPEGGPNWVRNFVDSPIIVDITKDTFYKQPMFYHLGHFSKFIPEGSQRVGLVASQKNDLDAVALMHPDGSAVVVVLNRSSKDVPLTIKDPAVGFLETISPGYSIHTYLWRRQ
# How it was run: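 Compounds titrated from 0.6 nM upwards against 0.2 nM enzyme in pH 5.9 citric acid/KH2PO4, taurocholate, tween-20; blue fluorogenic substrate 80 uM, 40 min room temperature, stopped and read Ex 365/Em 440 for AC50.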
# [3] = AP1 Signaling Pathway (AID 357);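 note: ME-180 reporter cells stimulated with EGF at its EC50 level; % is set by controls: 0 for no effect and ±100 for the full control effect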
# How it was run: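 A ratiometric CCF4 readout (405 nm excitation; 460 and 530 nm emission) quantified AP-1-driven beta-lactamase in ME-180 cells after 5 h with compound and EC50 EGF; AC50 values were derived for activators and inhibitors.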
# [4] = target: Cytochrome P450 1A2 (Homo sapiens) (UniProt P05177); assay: p450-cyp1a2 (AID 410; calls by dose curve;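 note: -100% = full effect of reference inhibitor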)
# Sequence of Cytochrome P450 1A2 (Homo sapiens) (P05177 whole entry, looked up): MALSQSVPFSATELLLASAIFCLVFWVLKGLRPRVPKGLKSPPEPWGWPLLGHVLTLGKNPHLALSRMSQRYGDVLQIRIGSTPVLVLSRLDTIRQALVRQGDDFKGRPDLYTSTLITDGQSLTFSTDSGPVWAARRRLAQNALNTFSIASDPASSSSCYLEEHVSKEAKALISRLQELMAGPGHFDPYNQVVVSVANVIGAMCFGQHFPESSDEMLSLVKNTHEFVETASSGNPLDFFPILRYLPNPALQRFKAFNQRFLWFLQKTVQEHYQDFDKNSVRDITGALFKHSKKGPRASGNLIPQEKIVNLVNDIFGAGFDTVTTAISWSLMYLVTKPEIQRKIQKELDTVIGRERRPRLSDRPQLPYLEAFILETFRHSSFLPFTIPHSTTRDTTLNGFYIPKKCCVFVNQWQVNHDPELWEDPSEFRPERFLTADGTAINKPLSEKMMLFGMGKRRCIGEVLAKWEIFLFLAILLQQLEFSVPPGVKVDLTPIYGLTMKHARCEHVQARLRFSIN
# How it was run: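 Luminescent readout of luciferin formed from Luciferin-ME by human CYP1A2; data normalized against complete inhibition by 57 uM furafylline. Enzyme 20nM, substrate 100uM at Km, 100mM KPO4 buffer, 60 min reaction at room temperature.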
# [5] = Stat Signaling Pathway (AID 446);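 note: ME-180 cervical cancer cells given 40 pM IL-6 alongside compound; SIE-controlled beta-lactamase reporter measured as 460/530 nm FRET emission ratio; % is set by controls: 0 for no effect and ±100 for the full control effect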
# How it was run: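 Reporter line: ME-180 cervical carcinoma, SIE-beta-lactamase. Treatment: compound with 40 pM IL-6, 5 hrs, 37 C, in low-serum OPTI-MEM with 10 mM HEPES pH 7.3. Detection: 460/530 nm fluorescence.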
# [6] = target: Glucocorticoid receptor (Homo sapiens) (UniProt P04150); assay: GR-EFC Redistribution (AID 451; calls by dose curve; note: potency is the fitted concentration of half-maximal effect); settings: CHO-K1 GR-EFC translocation, beta-gal luminescence, 2 h
# Sequence of Glucocorticoid receptor (Homo sapiens) (P04150 whole entry, looked up, the tested form may be a part): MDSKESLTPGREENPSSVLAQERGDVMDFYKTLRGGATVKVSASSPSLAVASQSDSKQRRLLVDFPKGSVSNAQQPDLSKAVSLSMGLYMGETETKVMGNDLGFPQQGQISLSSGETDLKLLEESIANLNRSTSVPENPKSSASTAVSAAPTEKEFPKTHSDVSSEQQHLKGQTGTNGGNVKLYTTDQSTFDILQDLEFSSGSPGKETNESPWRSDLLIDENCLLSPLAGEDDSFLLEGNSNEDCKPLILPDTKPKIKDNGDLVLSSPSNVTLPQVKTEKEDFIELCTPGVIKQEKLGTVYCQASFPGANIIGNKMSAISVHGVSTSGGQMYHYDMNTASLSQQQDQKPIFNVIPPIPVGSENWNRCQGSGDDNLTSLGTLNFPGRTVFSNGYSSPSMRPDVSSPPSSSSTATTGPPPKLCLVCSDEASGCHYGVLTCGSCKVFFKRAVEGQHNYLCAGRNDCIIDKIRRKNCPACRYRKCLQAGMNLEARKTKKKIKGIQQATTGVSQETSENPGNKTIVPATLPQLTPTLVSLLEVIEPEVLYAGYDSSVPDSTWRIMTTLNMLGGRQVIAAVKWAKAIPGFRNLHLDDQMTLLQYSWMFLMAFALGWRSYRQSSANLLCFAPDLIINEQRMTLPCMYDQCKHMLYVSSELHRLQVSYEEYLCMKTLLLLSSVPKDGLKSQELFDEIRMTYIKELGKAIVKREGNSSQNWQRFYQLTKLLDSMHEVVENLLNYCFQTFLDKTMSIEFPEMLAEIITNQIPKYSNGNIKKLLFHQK
# How it was run: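 CHO-K1 cells expressing nuclear EA and GR-ED fragments of b-gal; compounds titrated up to 46 uM final, 2 h at 37 C. GR nuclear translocation read as complemented b-gal luminescence after 1 h RT detection.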
# [7] = target: Mitogen-activated protein kinase 10 (Mus musculus) (UniProt Q61831); assay: JNK3 AlphaScreen Assay (AID 530);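 note: kinase came from lysate of stimulated human HepG2 cells; signal reports phosphorylation of biotinylated GST-cJun 1-79 at Ser73 with 10 µM ATP; % is set by controls: 0 for no effect and ±100 for the full control effect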
# How it was run: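 Pre-activated (IL-1β/TNFα) JNK3 in HepG2 lysates phosphorylates biotin-GST-cJun(1-79), 10 uM ATP; anti-phospho-cJun(Ser73) AlphaScreen read at room temperature, pH 7.6 Tris buffer. Compounds pre-incubated 15 min as titrations.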
# [8] = target: 3',5'-cyclic-AMP phosphodiesterase 4B (Homo sapiens) (UniProt Q07343); assay: qHTS Assay for Inhibitors of PDE-IV (AID 607; active = well fitted activation curve with a large enough effect in the main read-out, with a control signal flat, not every such curve was filed as active; note: % of control where 0% means no effect)
# Sequence of 3',5'-cyclic-AMP phosphodiesterase 4B (Homo sapiens) (Q07343 whole entry, looked up): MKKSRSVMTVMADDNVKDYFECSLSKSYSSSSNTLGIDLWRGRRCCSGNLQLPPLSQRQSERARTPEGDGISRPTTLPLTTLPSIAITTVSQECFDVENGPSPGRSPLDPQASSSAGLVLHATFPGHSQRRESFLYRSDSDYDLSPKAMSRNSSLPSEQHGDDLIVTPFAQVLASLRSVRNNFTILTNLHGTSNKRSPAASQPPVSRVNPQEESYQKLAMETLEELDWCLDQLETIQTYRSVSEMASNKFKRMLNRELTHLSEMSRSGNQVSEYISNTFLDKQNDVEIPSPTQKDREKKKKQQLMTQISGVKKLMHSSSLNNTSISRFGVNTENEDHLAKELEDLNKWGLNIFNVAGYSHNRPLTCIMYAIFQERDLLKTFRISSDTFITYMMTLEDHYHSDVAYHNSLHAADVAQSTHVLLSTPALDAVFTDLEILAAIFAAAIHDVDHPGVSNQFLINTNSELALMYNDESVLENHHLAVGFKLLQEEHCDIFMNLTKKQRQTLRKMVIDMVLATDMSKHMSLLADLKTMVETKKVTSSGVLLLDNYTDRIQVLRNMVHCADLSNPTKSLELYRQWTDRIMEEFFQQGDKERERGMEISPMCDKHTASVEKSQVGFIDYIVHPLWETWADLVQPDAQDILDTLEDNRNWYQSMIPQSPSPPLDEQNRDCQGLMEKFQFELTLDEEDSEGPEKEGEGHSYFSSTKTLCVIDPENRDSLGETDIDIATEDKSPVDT
# How it was run: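 Cell-based read-out of cAMP via a modified cyclic nucleotide-gated channel and membrane potential dye (535/590 nm) in HEK293 cells expressing PDE4 endogenously. Compounds tested up to 22.9 uM final; 100 uM RO 20-1724 reference.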
# [9] = target: Cytochrome P450 3A4 (Homo sapiens) (UniProt P08684); assay: qHTS Assay for Activators of Cytochrome P450 3A4 (AID 885; active = well fitted curve in the direction sought with a large enough effect; an effect the other way counts as inactive or inconclusive; note: nearly all actives have a fitted effect of over 65% in size)
# Sequence of Cytochrome P450 3A4 (Homo sapiens) (P08684 whole entry, looked up): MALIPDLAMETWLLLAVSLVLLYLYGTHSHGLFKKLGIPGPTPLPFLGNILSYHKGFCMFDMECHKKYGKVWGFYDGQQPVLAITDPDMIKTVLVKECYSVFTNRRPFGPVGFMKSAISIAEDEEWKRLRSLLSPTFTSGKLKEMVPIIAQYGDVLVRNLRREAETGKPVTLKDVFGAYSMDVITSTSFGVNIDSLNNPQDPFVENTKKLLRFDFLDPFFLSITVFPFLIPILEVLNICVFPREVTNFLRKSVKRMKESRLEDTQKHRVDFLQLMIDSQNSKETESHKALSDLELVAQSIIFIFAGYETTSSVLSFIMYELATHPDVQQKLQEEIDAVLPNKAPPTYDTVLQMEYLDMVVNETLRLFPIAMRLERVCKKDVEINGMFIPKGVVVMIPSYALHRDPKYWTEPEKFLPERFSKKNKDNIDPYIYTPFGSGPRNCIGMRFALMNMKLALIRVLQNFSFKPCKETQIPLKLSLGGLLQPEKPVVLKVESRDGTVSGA
# How it was run: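 Signal was normalized against complete inhibition by 57 uM ketoconazole. The reaction used 20nM CYP3A4 with 25uM Luciferin-PPXE, 10-min compound preincubation and a 60-min NADPH-supported step at RT.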
# [10] = target: Cytochrome P450 2D6 (Homo sapiens) (UniProt P10635); assay: qHTS Assay for Inhibitors and Substrates of Cytochrome P450 2D6 (AID 891; active = well fitted curve in the direction sought with a large enough effect; an effect the other way counts as inactive or inconclusive; note: potency is the fitted concentration of half-maximal effect; nearly all actives have a fitted effect of over 60% in size)
# Sequence of Cytochrome P450 2D6 (Homo sapiens) (P10635 whole entry, looked up): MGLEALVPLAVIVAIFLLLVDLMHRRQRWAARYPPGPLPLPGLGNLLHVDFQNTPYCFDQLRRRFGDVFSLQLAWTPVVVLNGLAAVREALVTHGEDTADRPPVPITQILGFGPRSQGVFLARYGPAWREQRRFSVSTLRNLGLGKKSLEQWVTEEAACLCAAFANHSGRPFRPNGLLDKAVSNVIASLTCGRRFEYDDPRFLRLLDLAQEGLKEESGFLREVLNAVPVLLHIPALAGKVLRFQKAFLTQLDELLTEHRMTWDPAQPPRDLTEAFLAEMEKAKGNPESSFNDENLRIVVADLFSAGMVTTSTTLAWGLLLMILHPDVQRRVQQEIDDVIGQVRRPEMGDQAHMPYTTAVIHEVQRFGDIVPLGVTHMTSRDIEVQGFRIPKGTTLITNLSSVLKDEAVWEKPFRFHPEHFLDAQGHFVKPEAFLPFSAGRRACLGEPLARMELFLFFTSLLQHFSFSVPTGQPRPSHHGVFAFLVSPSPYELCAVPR
# How it was run: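 Human CYP2D6 (5 nM) with 30 uM Luciferin-ME EGE (at Km) in 100 mM KPO4, compound preincubated 10 min, then NADPH regeneration system for 60 min at room temperature. Luciferin read by luminescence; normalized to 1.43 uM quinidine.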
# [11] = qHTS Assay for Lipid Storage Modulators (AID 1519; calls by dose curve); settings: Drosophila S3 cells, BODIPY lipid droplet/cell ratio, laser cytometry, cells loaded with oleic acid; for activity change, negative = inhibition: at 57.5 µM (top of the series)
# How it was run: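 Cells seeded at 5,000 per well were treated with compounds over a concentration series and loaded with oleic acid (400 uM, as added). Lipid droplet fluorescence (488 nm excitation, 500-530 nm channel) was read by laser-scanning cytometry and normalized to 20 uM Triacsin C.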
# [12] = NFAT Signaling Pathway (AID 444); settings: Jurkat NFAT-bla M1, carbachol, beta-lactamase ratio, 5 h; at 7.69 µM (top of the series)
# How it was run: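 Jurkat cells with NFAT-driven β-lactamase reporter and co-expressed M1 receptor, stimulated with carbachol (final 1 uM, ~EC50), compound titration, 5 h at 37 °C. CCF4 loaded 1 h at RT; 460/530 nm ratio gave %activity and AC50.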
# [13] = tested on: HIV-1 nucleocapsid protein NCp7 (binding to TG oligonucleotide); assay: HIV Nucleocapsid (AID 346; call rule not given here;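 note: potency is the fitted concentration of half-maximal effect; potency is for inhibitors that block NC binding and lower polarization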); settings: HIV-1 NC / fluorescein-TGTGTGTG probe, fluorescence polarization
# How it was run: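 Fluorescence polarization readout: labelled TG4xF oligo (10 nM) with 100 nM nucleocapsid protein, high-salt (250mM NaCl) Hepes pH 7.5 buffer containing zinc and fresh reducing agents. Compounds added by pin tool; incubation 1 hr, room temperature.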
# [14] = target: Cytochrome P450 2C19 (Homo sapiens) (UniProt P33261); assay: qHTS Assay for Inhibitors and Substrates of Cytochrome P450 2C19 (AID 899; active = well fitted curve in the direction sought with a large enough effect; an effect the other way counts as inactive or inconclusive; note: potency is the fitted concentration of half-maximal effect; nearly all actives have a fitted effect of over 60% in size)
# Sequence of Cytochrome P450 2C19 (Homo sapiens) (P33261 whole entry, looked up): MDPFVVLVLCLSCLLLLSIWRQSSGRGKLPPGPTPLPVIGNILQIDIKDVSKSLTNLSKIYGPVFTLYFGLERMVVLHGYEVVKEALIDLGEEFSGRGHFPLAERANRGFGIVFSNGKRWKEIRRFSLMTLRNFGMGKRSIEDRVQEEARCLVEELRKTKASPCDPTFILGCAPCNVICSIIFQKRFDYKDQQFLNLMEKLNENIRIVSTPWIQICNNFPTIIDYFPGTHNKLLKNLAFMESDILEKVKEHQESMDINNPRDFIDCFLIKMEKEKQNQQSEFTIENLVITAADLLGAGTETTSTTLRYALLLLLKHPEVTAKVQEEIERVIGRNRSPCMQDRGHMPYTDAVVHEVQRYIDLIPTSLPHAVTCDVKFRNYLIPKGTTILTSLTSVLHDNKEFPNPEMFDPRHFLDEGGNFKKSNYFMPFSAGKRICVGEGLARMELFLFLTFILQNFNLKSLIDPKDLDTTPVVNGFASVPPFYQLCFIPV
# How it was run: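 5 nM human CYP2C19 with 10uM Luciferin-H EGE (at KM) in 50mM KPO4, compound preincubated 10 min at 37C, then NADPH regeneration for 60 min at 37C. Luciferin read by luminescence after detection reagent; normalized to 57uM ketoconazole as full inhibition.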
# [15] = measured here: cell count channel max response
# [16] = measured here: lipid channel max response
SMILES,outcome [1],Potency [2],outcome [3],Potency [4],outcome [5],Potency [6],outcome [7],Potency [8],Potency [9],Potency [10],"activity change, negative = inhibition [11]","max response [11, 15] [%]","max response [11, 16] [%]","activity change, negative = inhibition [12]",Potency [13],Potency [14]
CC1(C)C2C[C@@H](O)[C@]3(C)C(CC[C@@]4(C)[C@H](c5ccoc5)C[C@H]5O[C@]543)[C@@]2(C)[C@@H](O)C[C@H]1O (stereo partly specified),inactive,–,–,–,–,–,–,–,–,–,–,–,–,–,–,–
c1ccc(N2CCC3(CCNCC3)CC2)nc1,–,> 11.4 µM (inactive),inactive,inactive,inactive,> 46 µM (inactive),inactive,inactive,inactive,1.26 µM (active),6.81% (inactive),19.9,29.9,–,–,–
c1cnc(N2CC3(CCNCC3)C2)nc1,inactive,> 11.4 µM (inactive),inactive,–,inactive,> 46 µM (inactive),inactive,inactive,–,–,1.55% (inactive),11.6,15.7,-1.58% (inactive),–,–
c1ccc(N2CC3(CCNCC3)C2)nc1,inactive,> 11.4 µM (inactive),inactive,–,inactive,> 46 µM (inactive),inactive,inactive,–,–,-0.659% (inactive),12.4,14.7,–,–,–
O=C(Nc1ccccc1)N1CC[C@@]2(CCCNC2)C1,inactive,> 11.4 µM (inactive),inactive,–,inactive,> 46 µM (inactive),inactive,inactive,–,–,-3.27% (inactive),4.57,3,19.4% (inactive),–,–
CN1CC[C@@]2(CCCN(C(=O)Oc3ccccc3)C2)C1,inactive,> 11.4 µM (inactive),inactive,inactive,inactive,> 46 µM (inactive),inactive,inactive,inactive,–,2.41% (inactive),16.8,22,0.664% (inactive),–,–
N#Cc1ccc(CN2CC3(CCNCC3)C2)cc1,inactive,> 11.4 µM (inactive),inactive,–,inactive,> 46 µM (inactive),inactive,inactive,–,–,-3.34% (inactive),-8.82,-10.3,-23.5% (inactive),> 20 µM (inactive),–
c1ccc(CN2CCC3(CCNCC3)CC2)cc1,inactive,> 11.4 µM (inactive),inactive,inactive,inactive,> 46 µM (inactive),inactive,–,–,–,1.99% (inactive),22.2,27.4,–,–,5.01 µM (active)
